# Measurements from PubChem BioAssay (NCATS).
# Inconclusive results are not listed. A number with no mark means an inactive call. The source made the active and inactive calls. Calls follow the shape of the dose curve; as a rule, active = well fitted curve in the direction sought with a large enough effect; inconclusive = small, poorly fitted or top-dose-only effect, or another doubt; inactive = no such curve, though single readings can be large; an effect the other way counts as inactive or inconclusive.
# How the values were obtained:
# [1] = Quantitative High-Throughput drug screen in 47 multiple myeloma cell lines against the NCATS MIPE library collection: KMS12PE_JCRB cell viability assay (AID 1918972); also: nearly all actives have a fitted effect of over 30% in size; also: potency is read from the fitted curve at half-maximal effect
# Summary of the method: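 Myeloma cells (500 per well) were exposed to MIPE 4.0 compounds by pin transfer and incubated 48 hours at 37C, 5% CO2. Viability was read as ATP by CellTiter-Glo luminescence, normalised to DMSO (100%) and media-only (0%) wells.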
# [2] = Quantitative High-Throughput drug screen in 47 multiple myeloma cell lines against the NCATS MIPE library collection: KMS21BM_JCRB cell viability assay (AID 1918974); details: ATP luminescence, 48 h; viability: at 45.8 µM (top of the series) unless noted; also: potency is read from the fitted curve at half-maximal effect
# Summary of the method: (§1)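 Steps: seed 500 cells per well; pin-transfer MIPE 4.0 library; incubate 48 h at 37C, 5% CO2, humidified; add CellTiter-Glo, 5 min room temperature; read luminescence.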
# [3] = Quantitative High-Throughput drug screen in 47 multiple myeloma cell lines against the NCATS MIPE library collection: MMM1_PLB cell viability assay (AID 1918976); also: potency is read from the fitted curve at half-maximal effect; nearly all actives have a fitted effect of over 35% in size
# Summary of the method: (§2)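 Myeloma cells (500/well) treated with MIPE 4.0 compounds for 48 h at 37 °C, 5% CO2. Viability read as ATP via CellTiter-Glo luminescence after 5 min at RT; DMSO-only wells = 100%, media-only = 0% viability.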
# [4] = Quantitative High-Throughput drug screen in 47 multiple myeloma cell lines against the NCATS MIPE library collection: NCIH929_DSMZ cell viability assay (AID 1918978); also: nearly all actives have a fitted effect of over 35% in size; also: potency is read from the fitted curve at half-maximal effect
# Summary of the method: as §2
# [5] = Quantitative High-Throughput drug screen in 47 multiple myeloma cell lines against the NCATS MIPE library collection: OCIMY1_PLB cell viability assay (AID 1918979); also: nearly all actives have a fitted effect of over 35% in size; also: potency is read from the fitted curve at half-maximal effect
# Summary of the method: as §2
# [6] = Quantitative High-Throughput drug screen in 47 multiple myeloma cell lines against the NCATS MIPE library collection: MM1S_ATCC cell viability assay (AID 1918980); also: nearly all actives have a fitted effect of over 45% in size; also: potency is read from the fitted curve at half-maximal effect
# Summary of the method: as §2
# [7] = Quantitative High-Throughput drug screen in 47 multiple myeloma cell lines against the NCATS MIPE library collection: MM1R_ATCC cell viability assay (AID 1918981); also: nearly all actives have a fitted effect of over 35% in size; also: potency is read from the fitted curve at half-maximal effect
# Summary of the method: as §2
# [8] = Quantitative High-Throughput drug screen in 47 multiple myeloma cell lines against the NCATS MIPE library collection: KMS28PE_JCRB cell viability assay (AID 1918983)
# Summary of the method: as §2
# [9] = Quantitative High-Throughput drug screen in 47 multiple myeloma cell lines against the NCATS MIPE library collection: OCIMY7_PLB cell viability assay (AID 1918987); also: nearly all actives have a fitted effect of over 65% in size; also: potency is read from the fitted curve at half-maximal effect
# Summary of the method: as §2
# [10] = Quantitative High-Throughput drug screen in 47 multiple myeloma cell lines against the NCATS MIPE library collection: U266_ATCC cell viability assay (AID 1919864); also: nearly all actives have a fitted effect of over 35% in size; also: potency is read from the fitted curve at half-maximal effect
# Summary of the method: as §2
# [11] = Quantitative High-Throughput drug screen in 47 multiple myeloma cell lines against the NCATS MIPE library collection: XG6_PLB cell viability assay (AID 1919865); also: nearly all actives have a fitted effect of over 40% in size; also: potency is read from the fitted curve at half-maximal effect
# Summary of the method: as §2
# [12] = Quantitative High-Throughput drug screen in 47 multiple myeloma cell lines against the NCATS MIPE library collection: KMS26_JCRB cell viability assay (AID 1918975); also: nearly all actives have a fitted effect of over 45% in size; also: potency is read from the fitted curve at half-maximal effect
# Summary of the method: as §1
# [13] = Quantitative High-Throughput drug screen in 47 multiple myeloma cell lines against the NCATS MIPE library collection: LP1_DSMZ cell viability assay (AID 1918982); also: nearly all actives have a fitted effect of over 35% in size; also: potency is read from the fitted curve at half-maximal effect
# Summary of the method: as §2
# [14] = Quantitative High-Throughput drug screen in 47 multiple myeloma cell lines against the NCATS MIPE library collection: KMS34_JCRB cell viability assay (AID 1918985); also: nearly all actives have a fitted effect of over 40% in size; also: potency is read from the fitted curve at half-maximal effect
# Summary of the method: as §2
# [15] = Quantitative High-Throughput drug screen in 47 multiple myeloma cell lines against the NCATS MIPE library collection: MOLP8_DSMZ cell viability assay (AID 1918977); also: nearly all actives have a fitted effect of over 45% in size
# Summary of the method: as §2
# [16] = Quantitative High-Throughput drug screen in 47 multiple myeloma cell lines against the NCATS MIPE library collection: OPM1_PLB cell viability assay (AID 1918989); also: nearly all actives have a fitted effect of over 40% in size; also: potency is read from the fitted curve at half-maximal effect
# Summary of the method: as §2
# [17] = Quantitative High-Throughput drug screen in 47 multiple myeloma cell lines against the NCATS MIPE library collection: SKMM1_PLB cell viability assay (AID 1919863); details: SKMM1 myeloma viability, CellTiter-Glo ATP, 48 h; viability: hits give low values; also: nearly all actives have a fitted effect of over 35% in size; also: potency is read from the fitted curve at half-maximal effect
# Summary of the method: as §2
# [18] = Quantitative High-Throughput drug screen in 47 multiple myeloma cell lines against the NCATS MIPE library collection: KMS20_JCRB cell viability assay (AID 1918973); also: nearly all actives have a fitted effect of over 45% in size
# Summary of the method: as §1
# [19] = Quantitative High-Throughput drug screen in 47 multiple myeloma cell lines against the NCATS MIPE library collection: L363_DSMZ cell viability assay (AID 1918984); also: nearly all actives have a fitted effect of over 40% in size; also: potency is read from the fitted curve at half-maximal effect
# Summary of the method: as §2
# [20] = Quantitative High-Throughput drug screen in 47 multiple myeloma cell lines against the NCATS MIPE library collection: OCIMY5_PLB cell viability assay (AID 1918988); also: potency is read from the fitted curve at half-maximal effect; nearly all actives have a fitted effect of over 65% in size
# Summary of the method: as §2
compound,measurement,setting,value
NNCCc1ccccc1,Potency,[1],14.8 µM (active)
same,Potency,[2],13.2 µM (active)
same,Potency,[3],5.9 µM (active)
same,Potency,[4],inactive
same,Potency,[5],inactive
same,Potency,[6],5.9 µM (active)
same,Potency,[7],6.62 µM (active)
same,Potency,[8],9.35 µM (active)
same,Potency,[9],inactive
same,Potency,[10],8.33 µM (active)
same,Potency,[11],inactive
CC(C)NCC(O)COc1ccc(COCCOC(C)C)cc1 (stereo not drawn),Potency,[1],inactive
same,Potency,[12],inactive
same,Potency,[4],inactive
same,Potency,[5],inactive
same,Potency,[6],inactive
same,Potency,[13],inactive
same,Potency,[14],inactive
same,Potency,[10],inactive
same,Potency,[11],inactive
O=NN(CCCl)C(=O)NCCCl,Potency,[1],inactive
same,Potency,[2],inactive
same,Potency,[15],inactive
same,Potency,[4],inactive
same,Potency,[7],inactive
same,Potency,[13],inactive
same,Potency,[16],inactive
same,viability,[17],118%
same,Potency,[11],inactive
Cc1c(CCOc2ccc(C(=O)O)cc2)c2cc(Cl)ccc2n1C(c1ccccc1)c1ccccc1,Potency,[1],inactive
same,Potency,[18],inactive
same,Potency,[4],inactive
same,Potency,[5],inactive
same,Potency,[6],9.35 µM (active)
same,Potency,[7],11.8 µM (active)
same,Potency,[8],23.5 µM (active)
same,Potency,[9],inactive
same,viability,[17],110%
same,Potency,[10],11.8 µM (active)
same,Potency,[11],inactive
CN(C)c1ccc(C2Nc3ccc4ccccc4c3C3=C2C(=O)CC(C)(C)C3)cc1Br (stereo not drawn),Potency,[1],5.9 µM (active)
same,Potency,[12],16.6 µM (active)
same,Potency,[3],14.8 µM (active)
same,Potency,[5],inactive
same,Potency,[6],inactive
same,Potency,[8],23.5 µM (active)
same,Potency,[19],inactive
same,Potency,[14],inactive
same,Potency,[9],0.935 µM (active)
same,Potency,[20],23.5 µM (active)
same,Potency,[10],inactive
S=C(NCc1ccc2c(c1)OCO2)N1CCN(c2ncnc3c2oc2ccccc23)CC1,Potency,[1],1.52 µM (active)
same,Potency,[2],1.21 µM (active)
same,Potency,[3],1.21 µM (active)
same,Potency,[4],4.81 µM (active)
same,Potency,[5],42.9 µM (active)
same,Potency,[6],3.82 µM (active)
same,Potency,[13],2.7 µM (active)
same,Potency,[8],6.05 µM (active)
same,Potency,[19],0.605 µM (active)
same,Potency,[14],inactive
same,Potency,[9],4.29 µM (active)
same,Potency,[20],9.59 µM (active)
same,Potency,[16],2.41 µM (active)
same,Potency,[10],12.1 µM (active)
same,Potency,[11],2.41 µM (active)
CN(C)c1ccc(Nc2nc(N)n(C(=O)c3c(F)cccc3F)n2)cc1,Potency,[1],16.6 µM (active)
same,Potency,[2],2.35 µM (active)
same,Potency,[4],26.4 µM (active)
same,Potency,[5],inactive
same,Potency,[6],14.8 µM (active)
same,Potency,[7],18.7 µM (active)
same,Potency,[13],16.6 µM (active)
same,Potency,[14],2.35 µM (active)
same,Potency,[9],2.35 µM (active)
same,Potency,[20],11.8 µM (active)
same,Potency,[10],18.7 µM (active)
same,Potency,[11],3.72 µM (active)
CCOc1cc(N2CCC(O)CC2)ccc1Nc1ncc2c(n1)N(C)c1ccccc1C(=O)N2C,Potency,[1],1.05 µM (active)
same,Potency,[2],0.526 µM (active)
same,Potency,[12],4.18 µM (active)
same,Potency,[6],5.26 µM (active)
same,Potency,[7],16.6 µM (active)
same,Potency,[8],16.6 µM (active)
same,Potency,[19],0.526 µM (active)
same,Potency,[14],10.5 µM (active)
same,Potency,[20],14.8 µM (active)
same,Potency,[17],11.8 µM (active)
